An excerpt weighted towards active compounds, which were near 5.8% of everything screened.
TRPV1 ag = agonists of human vanilloid receptor 1 (TRPV1); Q8NER1; TRPV1-expressing cells, Fluo-8 calcium influx, agonist mode; activation, % at 8.33 µM; hit rate 0.19% among 320,000; in the data active means activation above about 80%; inconclusive means between about 30% and that limit; further: 0% is about no effect
Target sequence (Q8NER1 whole entry, looked up): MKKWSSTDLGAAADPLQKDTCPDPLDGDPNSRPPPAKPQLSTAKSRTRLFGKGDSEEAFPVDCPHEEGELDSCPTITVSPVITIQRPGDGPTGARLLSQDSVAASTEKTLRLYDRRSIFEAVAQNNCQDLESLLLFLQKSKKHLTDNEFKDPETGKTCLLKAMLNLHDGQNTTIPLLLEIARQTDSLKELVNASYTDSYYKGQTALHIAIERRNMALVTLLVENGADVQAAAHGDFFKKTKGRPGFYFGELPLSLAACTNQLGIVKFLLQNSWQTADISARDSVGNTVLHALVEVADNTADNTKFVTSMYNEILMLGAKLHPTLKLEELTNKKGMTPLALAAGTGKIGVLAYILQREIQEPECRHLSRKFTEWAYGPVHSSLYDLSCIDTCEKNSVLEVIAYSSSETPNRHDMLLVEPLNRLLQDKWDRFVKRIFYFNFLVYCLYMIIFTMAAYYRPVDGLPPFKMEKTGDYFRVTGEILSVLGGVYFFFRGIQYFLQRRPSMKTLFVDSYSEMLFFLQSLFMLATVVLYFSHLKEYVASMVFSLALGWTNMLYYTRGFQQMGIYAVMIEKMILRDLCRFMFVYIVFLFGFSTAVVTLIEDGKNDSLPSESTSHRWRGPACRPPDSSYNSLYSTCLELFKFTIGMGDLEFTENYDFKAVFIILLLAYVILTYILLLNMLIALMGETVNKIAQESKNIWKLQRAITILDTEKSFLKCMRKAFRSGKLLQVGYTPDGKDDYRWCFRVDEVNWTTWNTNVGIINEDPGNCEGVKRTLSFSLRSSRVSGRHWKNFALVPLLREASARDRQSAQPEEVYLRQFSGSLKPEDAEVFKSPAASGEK
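Fluo-8 calcium influx in TRPV1-expressing cells, kinetic read (ex 480/em 520 nm). Compound added and read 3 min for agonist activity, followed by capsaicin at EC20 final and 2 min further read for enhancement.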
VP16 counter = inhibits Gal4-VP16 luciferase reporter, ROR gamma counter-screen | Potency, µM (top dose mostly 53.6 µM), without a hit: at the top dose activity, negative = inhibition, hits mostly inhibitors | hit rate 3.5% among 310,000 | Drosophila S2 Gal4-VP16 UAS-luciferase, luminescence, 20 h;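 further: Gal4-VP16 expression switched on by copper sulfate through the metallothionein promoter; potency means the concentration at half of the fitted maximal effect; on the % scale 0 is the no-effect control and ±100 the full control effect; nearly all actives have a fitted effect of over 50% in size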
TRPV1 potentiator = potentiators of human vanilloid receptor 1 (TRPV1); Q8NER1; TRPV1-expressing cells, Fluo-8 calcium influx, capsaicin EC20 potentiation; hit rate 0.02% among 320,000; AID 540277; potentiation, % at 8.33 µM; in the data active means potentiation above about 80%; inconclusive means between about 30% and that limit; further: 0% is about no effect
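Cells expressing TRPV1 were dye-loaded with Fluo-8 and read kinetically: 10 s baseline, 3 min after compound (agonist portion), then 2 min after EC20 capsaicin (allosteric enhancer portion). Calcium-bound dye fluorescence at 480/520 nm.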
RORgamma inh = ROR gamma (mouse) transcription inhibition | P51450 | Drosophila S2 Gal4-RORgamma UAS-luciferase reporter, 20 h | Potency, µM (doses to about 53.6 µM), for inactives: top-dose activity change, negative = inhibition, hits mostly inhibitors | hit rate 5.4% among 310,000; further: potency means the concentration at half of the fitted maximal effect; on the % scale 0 is the no-effect control and ±100 the full control effect; nearly all actives have a fitted effect of over 60% in size
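In this cell-based reporter format, copper sulfate (700 uM final) drives Gal4–ROR gamma fusion expression from a metallothionein promoter in Drosophila Schneider cells; compounds preincubated 1 hr, reporter read after 20 hr at ambient temperature.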
uPA generation = blocks generation of uPA at the cell surface. cell surface uPA generation assay, qHTS. Potency, µM (top dose mostly 38.3 µM), for inactives: top-dose activity change, negative = inhibition, hits mostly inhibitors. hit rate 0.31% among 330,000. AID 540303; active means well fitted inhibition curve with a large enough effect; inconclusive means small, poorly fitted or top-dose-only effect; inactive means no such curve, though single readings can be large or run the other way; tested in mouse RAW 264.7 cells; further: potency means the concentration at half of the fitted maximal effect; on the % scale 0 is the no-effect control and ±100 the full control effect; nearly all actives have a fitted effect of over 55% in size
The depositor's hits bear a star; ? = inconclusive; . = no result given; [ ] = remark or other dose. Unless noted, the call rests on the fitted dose curve; in most records, active means well fitted curve in the direction sought with a large enough effect; inconclusive means small, poorly fitted or top-dose-only effect, or another doubt; inactive means no such curve, though single readings can be large; an effect the other way counts as inactive or inconclusive.

SMILES | TRPV1 ag | VP16 counter | TRPV1 potentiator | RORgamma inh | uPA generation
Cc1ccc(S(=O)(=O)N2c3ccccc3-c3c(ssc3=S)C2(C)C)cc1 | 3 | ? | 16 | -26% | ?
COC(=O)c1sc2nc(C)cc(C)c2c1N | 0 | -1% | -7 | -20% | 1%
O=C(N/N=C/c1ccc2ncccc2c1)c1ccco1 | 2 | ? | 7 | 7.9µM* | -13%
COc1c(OC(C)=O)ccc(/C=C/c2ccc3cccc(OC)c3n2)c1[N+](=O)[O-] | 6 | -17% | -6 | ? | -5%
Cc1ccc(C(=O)CSc2nnnn2C(C)C)c(C)c1 | 16 | 13µM* | -15 | 11µM* | -1%
O=C(Nc1cccc(-c2cn3ccccc3n2)c1)c1cc2ccccc2oc1=O | . | 8.9µM* | . | ? | 13%
Cc1nonc1C(=O)N/N=C/c1ccc([N+](=O)[O-])o1 | 2 | ? | -6 | ? | ?
Cc1cc(C(=O)N/N=C\c2cc(C(C)(C)C)ccc2O)n[nH]1 | 29 | 5.6µM* | -5 | 2.2µM* | ?
C/C(=N\NC(=O)c1ccccc1O)c1c(O)cc(C)oc1=O | ? | 2.5µM* | -21 | 0.89µM* | -3%
Cc1sc2ncnc(Sc3nnnn3-c3ccc(Cl)cc3)c2c1C | 2 | 7.1µM* | -15 | 4µM* | -8%
Cc1ccc(/C=N/NC(=O)Cc2cccs2)o1 | -9 | 35µM* | ? | ? | -2%
CC(=O)NCCNc1ncnc2ccc(-c3c(C)noc3C)cc12 | . | ? | . | 11µM* | .
Cc1nc(NC2CCCCC2)c2nc(-c3ccccc3)n(CCCN3CCCCC3C)c2n1 (configuration not stated) | . | -4% | . | ? | .
N#Cc1ccccc1S(=O)(=O)N1CCN(C(=O)C2CCC2)CC1 | -3 | . | 6 | . | -12%
COc1ccc(CNC(=O)c2c(-c3c(F)cccc3Cl)noc2C)cc1 | -1 | -8% | 2 | 10% | 3%
O=C(N/N=C/c1ccc(Sc2ccccn2)o1)c1cc2ccccc2cc1O | -1 | 19%[0.365 µM] | 10 | 16µM* | 2%
CCC(C)Nc1nc(-c2ccccn2)nc2ccccc12 (configuration not stated) | 19 | 3.5µM* | -23 | 0.71µM* | ?
O=C(CCc1ccccc1)NC(=S)NCc1ccco1 | 4 | ? | -14 | 7.9µM* | 2%
Cc1[nH]n(-c2ccccc2)c(=O)c1/C=N/N(C)c1ccccc1 | 5 | ? | -12 | 7.9µM* | 2%
CCN1CCCc2cc(CN(CCN3CCOCC3)C(=S)Nc3ccccc3C)ccc21 | 5 | -10%[10 µM] | -17 | 5% | 1%
COc1ccc(/C=N/NC(=S)N[C@H]2CC3CCC2C3)cc1 (some centres not stated) | 1 | 3.2µM* | 9 | 0.63µM* | -1%
COc1cc2oc3ccccc3c(=O)c2cc1OC | 9 | 2% | -5 | -19% | ?
C/C(=N\NC(=S)NC1CCCCC1)c1ccc(OC(F)F)cc1OC(F)F | -4 | ? | ? | ? | 3%
COc1ccccc1-c1cc(C(=O)Nc2cccnc2Cl)no1 | 0 | -2% | 21 | 1% | 4%
CCC1CCCCN1c1nc(-c2ccncc2)nc2ccccc12 (configuration not stated) | ? | -13% | -13 | ? | .
SMILES | TRPV1 ag | VP16 counter | TRPV1 potentiator | RORgamma inh | uPA generation
CSc1ncccc1C(=O)OCC(=O)Nc1ccc2c(c1)CCC2 | 6 | . | 9 | . | 3%
COc1ccc(/C(O)=C2/C(=O)C(=O)N(c3ncccn3)C2c2ccc(F)cc2)cc1 (configuration not stated) | 2 | 2% | 7 | 2% | 1%
CC1CC(CC(=O)NC(=S)Nc2ccccc2Cl)C(=O)O1 (configuration not stated) | 3 | -16%[10 µM] | 18 | -25% | 3%
O=C(CSC1=NS(=O)(=O)c2ccccc2N1)Nc1cccc(F)c1 | -1 | . | 10 | . | -1%
O=C(Cc1cccs1)NNC(=S)NC(=O)c1ccco1 | -3 | 19% | 6 | 7.9µM* | -1%
COc1ccc(-c2nc3cnc(OC)nc3n(C)c2=O)cc1 | . | 6% | . | 12% | .
COc1ccc2oc(C(=O)Nc3nc4ccccc4[nH]3)c(C)c2c1 | -6 | 2.8µM* | 26 | ? | 3.5µM*
COCc1nc2ccccc2n1Cc1ccccc1C | 22 | 9% | -9 | ? | 3%
N=C1/C(=C/c2cccn2CCOc2ccccc2)C(=O)N=C2SC=C(c3ccccc3)N12 | 1 | -5% | 5 | -1% | ?
CCn1c(=O)c(C(=O)NCCc2ccc(Cl)cc2)c(O)c2ccccc21 | -2 | -19% | -1 | ? | 21%
Oc1cccc2ccc(/C=C/c3ccccc3Cl)nc12 | 3 | 4.5µM* | 0 | 4µM* | 8%
O=C(Nc1ccc(NC(=O)c2ccc3c(c2)OCCO3)cc1)c1ccccc1 | 1 | -5% | 6 | ? | -1%
CC[C@@H]1Cn2c(c3nc(-c4cc(Cl)cc(Cl)c4Cl)nc-3n(C)c2=O)N1 | . | ? | . | 8.9µM* | .
COc1ccc(C(C)NC(=S)NC2CCCC2)cc1OC (configuration not stated) | 1 | ? | 3 | ? | -10%
Cc1cccc(NC(=S)Nc2cccc(C)n2)n1 | -1 | 6.3µM* | 25 | ? | 3%
COc1cc2c(cc1OC)CN(c1nc(CN3CCCCC3)nc3sc4c(c13)CCCC4)CC2 | 3 | ? | 2 | 11µM* | 4%
FC(F)(F)c1cccc(NC(=S)NNC(=S)Nc2cccc(C(F)(F)F)c2)c1 | 9 | -29% | 1 | -12% | .
C=CCOC(=O)c1sc(NC(=O)c2ccc(OC)cc2)nc1C | 0 | -13% | 5 | 6.3µM* | -2%
CC1(C)CC(C)(c2ccc(O)cc2O)N(c2ccc3ccccc3c2)C(=S)N1 (configuration not stated) | 6 | ? | -1 | 7.9µM* | -4%
O=C(/C=C/c1ccc(S(=O)(=O)N2CCOCC2)cc1)Nc1cc(F)ccc1F | . | . | . | . | 4%
COc1cccc(NS(=O)(=O)c2ccc3c(c2)CCN3C(C)=O)c1 | -1 | 16µM* | -1 | ? | -15%
Cc1ccc(CNC(=O)CSc2nc(N3CCCCC3)nc(N3CCCCC3)n2)cc1 | ? | 7%[0.365 µM] | -3 | ? | 4%
CCOc1cc(/C=C2\SC(=N)N(c3nccs3)C2=O)ccc1OCCN1CCOCC1 | 1 | 2.8µM* | -3 | 0.56µM* | -1%

High-throughput results from PubChem.
